Records with an inconclusive call do not appear. A call without a number means that no potency is given here. Activity calls are given as the source filed them. Calls follow the shape of the dose curve; as a rule, active = well fitted cell-killing curve with a large enough effect; inconclusive = small, poorly fitted or top-dose-only effect, or effect the other way; inactive = flat fitted curve, though single readings scatter.
Potency is read from the fitted curve at half-maximal effect.

The subject of the assay is Es-2. The assay is described as follows: Primary qHTS to identify gynecologic anti-cancer compounds using libraries of approved drugs and bioactive compounds (AID 1345084). Also: nearly all actives have a fitted effect of over 55% in size. The note with it: Gynecologic cancer cell panel viability, ATPlite luminescence, 48 h; series mostly up to 57.5 µM. An outline of the steps:
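Five-point cytotoxicity, 48 h drug exposure at 37 C, 5% CO2, on cells seeded 16 h beforehand. ATP content read by ATPlite luminescence.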
For `CN[C@@H](C)C(=O)N[C@H]1CN(C(=O)CC(C)C)CC[C@H]2CC[C@@H](C(=O)NC(c3ccccc3)c3ccccc3)N2C1=O`, the Potency result is “inactive”.
The result for `CC(C)(C)NC(=O)Nc1cccc(Nc2ncc(F)c(NC(C)(C)CO)n2)c1` reads “inactive”; that for `CC(C)C(=O)Nc1ncc(-c2cc(C(F)F)nn2-c2c(Cl)cccc2Cl)s1`, “inactive”.
The result for `CCOc1ccc(Nc2nc(-c3c(C)nc4ccccn34)cs2)cc1` reads 0.316 µM (active); that for `COCCOC(=O)C1=C(C)NC2=C(C(=O)CC(c3ccccc3OC)C2)C1c1cccc(O)c1` (stereo unspecified), “inactive”.
`COCCOc1nc(-c2ccc(Cl)c(Cl)c2)n(-c2ccc(NC(=O)CCl)cc2)n1`: the Potency was 11.2 µM (active).
The result for `NC(=O)c1cccc2[nH]c(-c3ccc([C@H]4CCCN4)cc3F)nc12` reads 31.6 µM (active); that for `CC(=O)O[C@]1(C(C)=O)CC[C@H]2[C@@H]3C=C(Cl)C4=CC(=O)[C@@H]5C[C@@H]5[C@]4(C)[C@H]3CC[C@@]21C`, “inactive”; that for `Cc1ccc(Nc2cc(-c3cccc(N4C(=O)c5ccccc5C4=O)c3)ncn2)cc1NS(C)(=O)=O`, “inactive”.
With `Cc1cccc(Nc2nc(-c3ccncc3)cs2)c1`, the Potency entry is “inactive”.
`CC(=O)Nc1ccc([C@H](C)C(=O)Nc2ncc(C(C)C)s2)cc1`: the Potency is 14.1 µM (active).
